Reference: PubChem BioAssay (NCI)
Where “and” joins values, the source holds several entries; their conditions need not be identical. Identical values can stand only once. About 83,000 compounds went through this panel and 20% of them were active in at least one assay; those are over-represented in the sample as a whole.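 Values shown are percent growth following 48 h exposure of cells in 96-well plates to a single concentration of compound; below 10 was considered active.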 Calls of active or inactive are those of the source.

Columns and labels:
Experiment in all cases: NCI-60 one-dose screen, 48 h (100 = growth as untreated, 0 = no growth, -100 = all killed)
Details in all cases: 10 µM
DU-145 prostate = system: DU-145 prostate
K-562 leukemia = system: K-562 leukemia
MALME-3M melanoma = system: MALME-3M melanoma
MDA-MB-231 breast = system: MDA-MB-231 breast
RXF 393 renal = system: RXF 393 renal
SF-268 CNS = system: SF-268 CNS
SF-295 CNS = system: SF-295 CNS
SF-539 CNS = system: SF-539 CNS
UACC-257 melanoma = system: UACC-257 melanoma
M14 melanoma = system: M14 melanoma

Row | SMILES | growth (DU-145 prostate) | growth (K-562 leukemia) | growth (MALME-3M melanoma) | growth (MDA-MB-231 breast) | growth (RXF 393 renal) | growth (SF-268 CNS) | growth (SF-295 CNS) | growth (SF-539 CNS) | growth (UACC-257 melanoma) | growth (M14 melanoma)
1 | COc1ccc2c(ccc3oc([N+](=O)[O-])cc32)c1 | 0.495% (active) | 0.428% (active) | -55% (active) | -20.3% (active) | -64.3% (active) | -6.08% (active) | -0.437% (active) | -18.7% (active) | -56.9% (active) | -40.2% (active)
2 | O=[N+]([O-])/C=C/c1ccc([N+](=O)[O-])cc1 | -47.5% (active) and 72.1% (inactive) | 5.65% (active) and 18.5% (inactive) | 66.7% (inactive) and 54.6% (inactive) | 66.5% (inactive) and 84.5% (inactive) | 101% (inactive) | 25.4% (inactive) and 103% (inactive) | 76.2% (inactive) and 104% (inactive) | -27.5% (active) and 75.7% (inactive) | -4.16% (active) and 96.5% (inactive) | -29.1% (active) and 66.1% (inactive)
3 | COC(C(=O)C(O)C(C)O)C1Cc2cc3cc(OC4CC(OC(C)=O)C(OC5CC(O)C(OC)C(C)O5)C(C)O4)cc(O)c3c(O)c2C(=O)C1OC1CC(OC2CC(OC3CC(C)(O)C(OC(=O)C(C)C)C(C)O3)C(O)C(C)O2)C(O)C(C)O1 (centres undefined) | -32.2% (active) | -68.4% (active) | -89.1% (active) | -26.3% (active) | -24.6% (active) | 2.42% (active) | -14.4% (active) | -78.2% (active) | -19.1% (active) | –
4 | CC(C)(C)OOC(=O)/C=C\C(=O)OOC(C)(C)C | 112% (inactive) | 104% (inactive) | 141% (inactive) | 97.5% (inactive) | 105% (inactive) | 93.8% (inactive) | 138% (inactive) | 93.8% (inactive) | 99.4% (inactive) | –
5 | S=C=NCCc1ccccc1 | 44.5% (inactive) | 20.4% (inactive) | 88.7% (inactive) | 38.4% (inactive) | 31.5% (inactive) | 58.2% (inactive) | 115% (inactive) | 29.1% (inactive) | 88.5% (inactive) | –
6 | COS(=O)(=O)c1ccccc1 | 114% (inactive) | 103% (inactive) | 111% (inactive) | 123% (inactive) | 109% (inactive) | 95.9% (inactive) | 109% (inactive) | 101% (inactive) | 101% (inactive) | –
7 | COc1ccccc1/C=C/[N+](=O)[O-] | 48.2% (inactive) | 33.8% (inactive) | 97.5% (inactive) | 73% (inactive) | 1.37% (active) | 76.1% (inactive) | 93.9% (inactive) | 64% (inactive) | 71.8% (inactive) | 59.8% (inactive)
8 | O=C(CCl)Nc1ccc(Cl)cc1 | 76.1% (inactive) | 19.4% (inactive) | 28% (inactive) | 46.7% (inactive) | 35.2% (inactive) | 41.9% (inactive) | 68.8% (inactive) | 105% (inactive) | 69.9% (inactive) | 47.1% (inactive)
9 | CC/C(=C/c1ccc(OC)cc1OC)[N+](=O)[O-] | 39.1% (inactive) | 3.65% (active) | 8.59% (active) | 18.4% (inactive) | -59.6% (active) | 41.5% (inactive) | 101% (inactive) | -1.55% (active) | 45.8% (inactive) | 54% (inactive)
10 | NNc1ccccc1 | 98.4% (inactive) | 19.5% (inactive) | 118% (inactive) | 89.8% (inactive) | 123% (inactive) | 82.6% (inactive) | 80.5% (inactive) | 99.3% (inactive) | 107% (inactive) | 46.6% (inactive)
11 | Cc1cc([N+](=O)[O-])c2ccccc2[n+]1[O-] | -35.9% (active) and -37% (active) | 1.04% (active) and -22.1% (active) | -20.8% (active) and -41% (active) | -17.4% (active) and -36.7% (active) | -51.4% (active) and -66.4% (active) | -12.7% (active) and -10.4% (active) | -21% (active) and -59% (active) | -49.2% (active) and -61.6% (active) | 8.15% (active) and -28% (active) | -80.7% (active) and -70.6% (active)
12 | C[C@]12CC[C@H]3[C@@H](CCC4=CC(=O)CC[C@@H]43)[C@@H]1CC[C@@H]2OC(=O)N(CCCl)N=O | 1.81% (active) | 29.5% (inactive) | 91.7% (inactive) | 76.3% (inactive) | 69.9% (inactive) | 23.7% (inactive) | 12.3% (inactive) | -0.439% (active) | 84.4% (inactive) | 49% (inactive)
13 | CC(C)c1cc([N+](=O)[O-])cc([N+](=O)[O-])c1O | 110% (inactive) | 119% (inactive) | 137% (inactive) | 99.7% (inactive) | 102% (inactive) | 102% (inactive) | 99% (inactive) | 101% (inactive) | 115% (inactive) | 99.7% (inactive)
14 | O=[N+]([O-])/C=C/c1ccc(Cl)cc1[N+](=O)[O-] | 75.2% (inactive) | 9.32% (active) | 96.3% (inactive) | 58.2% (inactive) | -94.7% (active) | 59.1% (inactive) | 91.6% (inactive) | -35.3% (active) | 89.3% (inactive) | 55.3% (inactive)
15 | O=[P+](O)c1ccccc1 | 121% (inactive) | 103% (inactive) | 119% (inactive) | 112% (inactive) | 115% (inactive) | 103% (inactive) | 109% (inactive) | 104% (inactive) | 101% (inactive) | 100% (inactive)
16 | CN(CCCl)c1ccc(/C=C/C2=[N+](C)c3ccccc3C2(C)C)cc1 | 28.9% (inactive) | 26.9% (inactive) | 23.5% (inactive) | 21.1% (inactive) | 82.3% (inactive) | 31.8% (inactive) | 45.5% (inactive) | 14.4% (inactive) | 30.8% (inactive) | 37.4% (inactive)
17 | CC[C@@]1(O)C[C@H](OC2CC(N(C)C)C(O)C(C)O2)c2c(cc3c(c2O)C(=O)c2c(O)ccc(O)c2C3=O)[C@H]1C(=O)OC (some centres undefined) | -77.8% (active) | -73.7% (active) | -87.4% (active) | -70.9% (active) | -66.3% (active) | -61% (active) | -81.5% (active) | -88.5% (active) | -67.7% (active) | -93.1% (active)
18 | COC12C(COC(N)=O)C3=C(C(=O)C(C)=C(N)C3=O)N1CC1C2N1C (centres undefined) | -3.38% (active) | 50.1% (inactive) | 31.4% (inactive) | 93.9% (inactive) | 46% (inactive) | 45.8% (inactive) | 17.3% (inactive) | 19.8% (inactive) | 16.6% (inactive) | 28.4% (inactive)
19 | O=[N+]([O-])c1ccc(Br)c([N+](=O)[O-])c1 | 93.4% (inactive) | 34.6% (inactive) | 68.6% (inactive) | 88.9% (inactive) | 102% (inactive) | 96.8% (inactive) | 108% (inactive) | 98.7% (inactive) | 74.3% (inactive) | 79.9% (inactive)
20 | Oc1c(I)cc(I)cc1I | 114% (inactive) | 98.6% (inactive) | 121% (inactive) | 93.7% (inactive) | 108% (inactive) | 104% (inactive) | 110% (inactive) | 102% (inactive) | 107% (inactive) | –
21 | COC(=O)C1C(O)C(C)C(O)C(C)/C=C\C=C(C)C(=O)Nc2c(C)c(OC(C)=O)c3c(c2O)C(=O)C(C)=C2OCOC(=C23)C(C)=CC(C)(O)C(O)C(C)C1O (centres undefined) | 92.2% (inactive) | 106% (inactive) | 97.9% (inactive) | 88.6% (inactive) | 98.6% (inactive) | 92.2% (inactive) | 103% (inactive) | 100% (inactive) | 93.1% (inactive) | 118% (inactive)
22 | O=C1CCC(=O)N1SC(Cl)(Cl)Cl | 120% (inactive) | 95.3% (inactive) | 118% (inactive) | 113% (inactive) | 108% (inactive) | 109% (inactive) | 117% (inactive) | 109% (inactive) | 110% (inactive) | 108% (inactive)
23 | C=NCC#N | 109% (inactive) | 91.2% (inactive) and 107% (inactive) | 95.6% (inactive) and 111% (inactive) | 100% (inactive) and 112% (inactive) | 111% (inactive) and 101% (inactive) | 103% (inactive) and 102% (inactive) | 98.3% (inactive) and 124% (inactive) | 88.4% (inactive) and 99.3% (inactive) | 114% (inactive) and 103% (inactive) | 94.2% (inactive)
24 | [O-][n+]1ccccc1S | 32.3% (inactive) | 31.2% (inactive) | 110% (inactive) | 58.7% (inactive) | 46.9% (inactive) | 70.7% (inactive) | 44.4% (inactive) | 67.6% (inactive) | 23.9% (inactive) | –
